# According to PubChem BioAssay (NCATS):
# Results filed as inconclusive are left out. Active and inactive are the calls of the source. The call rests on the fitted dose curve; in most records, active means well fitted inhibition curve with a large enough effect; inconclusive means small, poorly fitted or top-dose-only effect; inactive means no such curve, though single readings can be large or run the other way. Numbered stars: 1 amine (or outer) side, 2 acyl side, 3 side chain; on linkers, the order of the positions; unused ones are H or OH. Bridge positions count the residues as written; N and C are the ends. Square brackets hold non-standard residues; d marks the D form. Peptide text beside a SMILES is read from it. I, II: the chains in the order shown. Actinocin(9to1) = Cc1c2oc3c(C)ccc(C(=O)[*:1])c3nc-2c(C(=O)[*:2])c(N)c1=O; NMeV = CN[C@H](C(=O)O)C(C)C; Sar = CNCC(=O)O
# Assay: qHTS assay for measurement of the activity of small molecule inhibitors on Zika virus induced Caspase-3 activity in human iPSC derived neural progenitor cells (hNPCs) (AID 1224857); further: % of control where 0% means no effect; nearly all actives have a fitted effect of over 65% in size
# Details: hNPCs ZIKV-induced caspase-3/7, Caspase-Glo luminescence, 6 h; series mostly up to 45.7 µM
# Method in brief: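 Cells were plated at 350 per well and grown 16 to 20 hours. Compound pretreatment lasted one hour, after which ZIKV (2 FFU/cell) was added for 6 hours. Percent inhibition was normalized between uninfected and infected controls.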
SMILES,outcome,"activity change, negative = inhibition"
CC(=O)OCC(=O)[C@@]1(O)[C@H](C)C[C@H]2[C@@H]3CCC4=CC(=O)C=C[C@]4(C)[C@@]3(F)[C@@H](O)C[C@@]21C,inactive,–
C[C@H](CCC(=O)O)[C@H]1CC[C@H]2[C@@H]3C(=O)C[C@@H]4CC(=O)CC[C@]4(C)[C@H]3CC(=O)[C@]12C,inactive,–
CCn1cc(C(=O)O)c(=O)c2cnc(N3CCCC3)nc21,–,-4.24% [at 9.06 µM] (inactive)
O=C1OC2(c3ccc(O)cc3Oc3cc(O)ccc32)c2ccccc21,inactive,–
COCc1c(C(C)C)nc(C(C)C)c(/C=C/[C@@H](O)C[C@@H](O)CC(=O)O)c1-c1ccc(F)cc1,inactive,–
"Cc1c2oc3c(C)ccc(C(=O)N[C@@H]4C(=O)N[C@H](C(C)C)C(=O)N5CCC[C@H]5C(=O)N(C)CC(=O)N(C)[C@@H](C(C)C)C(=O)O[C@@H]4C)c3nc-2c(C(=O)N[C@@H]2C(=O)N[C@H](C(C)C)C(=O)N3CCC[C@H]3C(=O)N(C)CC(=O)N(C)[C@@H](C(C)C)C(=O)O[C@@H]2C)c(N)c1=O (I: T[dV]P[Sar][NMeV] / II: T[dV]P[Sar][NMeV]; ester I:1-I:C, II:1-II:C; linker I:N-II:N via Actinocin(9to1))",inactive,–
CC1(C)O[C@@H]2C[C@H]3[C@@H]4C[C@H](F)C5=CC(=O)CC[C@]5(C)[C@H]4[C@@H](O)C[C@]3(C)[C@]2(C(=O)CO)O1,inactive,–
CC(C)(CO)[C@@H](O)C(=O)NCCCO,inactive,–
COc1cc2c(cc1O)CC[C@@H]1[C@@H]2CC[C@]2(C)[C@@H](O)CC[C@@H]12,inactive,–
CC1(C)O[C@@H]2C[C@H]3[C@@H]4C[C@H](F)C5=CC(=O)C=C[C@]5(C)[C@H]4[C@@H](O)C[C@]3(C)[C@]2(C(=O)CO)O1,inactive,–
CCCCCCCCCCCCCCCC[N+](C)(C)CCN(Cc1ccc(OC)cc1)c1ncccn1,inactive,–
C=C1C[C@H]2[C@@H]3C=C(C)C4=CC(=O)CC[C@]4(C)[C@H]3CC[C@]2(C)[C@@]1(OC(C)=O)C(C)=O,inactive,–
NC(=NCCCCCCN=C(N)/N=C(\N)Nc1ccc(Cl)cc1)/N=C(\N)Nc1ccc(Cl)cc1,inactive,–
Oc1cc(O)c2c(c1)O[C@H](c1ccc(O)c(O)c1)[C@H](O)C2,inactive,–
CCC(=O)c1c(O)cc(O)cc1O,inactive,–
COc1ccc(CN2CCN(C(c3ccc(F)cc3)c3ccc(F)cc3)CC2)c(OC)c1OC,inactive,–
CC(C)COC(=O)c1ccc(N)cc1,inactive,–

SMILES,outcome,"activity change, negative = inhibition"
NC(CS)C(=O)O (stereo not drawn),inactive,–
Nc1ccc(C(=O)Nc2ccccc2N)cc1,inactive,–
CN1[C@@H]2CC[C@H]1CC(OC(=O)c1c[nH]c3ccccc13)C2 (stereo partly drawn),inactive,–
CC1(C)O[C@@H]2C[C@H]3[C@@H]4CCC5=CC(=O)CC[C@]5(C)[C@@]4(F)[C@@H](O)C[C@]3(C)[C@]2(C(=O)CCl)O1,inactive,–
CCCCCCCCCCCCCCCCCC(=O)OCC(O)CO (stereo not drawn),inactive,–
CC(=O)OCC(=O)[C@@]1(O)CC[C@H]2[C@@H]3CCC4=CC(=O)C=C[C@]4(C)[C@H]3[C@@H](O)C[C@@]21C,inactive,–
CCCC(=O)O[C@]1(C(=O)CO)CC[C@H]2[C@@H]3CCC4=CC(=O)CC[C@]4(C)[C@H]3[C@@H](O)C[C@@]21C,inactive,–
COc1c(C)c2c(c(O)c1C/C=C(\C)CCC(=O)O)C(=O)OC2,inactive,–
CN(C)CCOc1ccccc1Cc1ccccc1,inactive,–
C[C@H](O)C(=O)Nc1c(I)c(C(=O)NC(CO)CO)c(I)c(C(=O)NC(CO)CO)c1I,inactive,–
Nc1ccn([C@@H]2O[C@H](CO)[C@@H](O)C2(F)F)c(=O)n1,inactive,–
CN=C(NC#N)Nc1ccc(C2=NNC(=O)CC2C)cc1 (stereo not drawn),inactive,–
Oc1c(I)cc(I)c2cccnc12,inactive,–
COc1cccc2c1C(=O)c1c(O)c3c(c(O)c1C2=O)C[C@@](O)(C(=O)CO)C[C@@H]3O[C@H]1C[C@H](N)[C@H](O)[C@H](C)O1,inactive,–
C[C@]12CCC(=O)C=C1CC[C@H]1[C@@H]3CC[C@](O)(C(=O)CO)[C@@]3(C)C[C@H](O)[C@@]12F,inactive,–
CN1CCC[C@@H]1c1cccnc1,inactive,–
